Most compounds without a hit are left out; they make up all but 19% or so of the library.
DT40 TDP1 CPT: DT40-hTDP1 cell growth loss with CPT | chicken DT40 Tdp1-/-;hTDP1 cells + 20 nM CPT, ATP luminescence, 48 h | Potency, µM (highest dose often 46.2 µM), for inactives: at the highest dose activity change, negative = growth inhibition, usual class: inhibitors | 420,000 tested, 12% active | AID 686979; further: potency means the concentration at half of the fitted maximal effect; on the % scale 0 is the no-effect control and ±100 the full control effect; nearly all actives have a fitted effect of over 55% in size
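Cell growth measured by CellTiter-Glo luminescence after a minimum 48 h, 37 C compound exposure with 20 nM CPT in Tdp1-knockout DT40 cells stably expressing hTDP1, seeded 400/well; qHTS titration format.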
IL-1B inflam inh: inflammasome signaling inhibition, IL-1 beta readout; THP-1 LPS/ATP IL-1B secretion, AlphaLISA, 16 h; hits give low values; activity change, % at 57.5 µM; 360,000 tested, 4.7% active; in the data active means activity change below about -50%; inconclusive means mostly about -30% to -49%; further: on the % scale 0 is the no-effect control and ±100 the full control effect
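Secreted IL-1B measured by AlphaLISA bead assay after 16 h compound exposure of THP-1 cells; compounds (final up to 57.5 uM) added 1 h before LPS (250 ng/mL) and ATP (1.25 mM) stimulation; lower signal means less secretion.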
DT40 TDP1 no CPT: qHTS for Inhibitors of human tyrosyl-DNA phosphodiesterase 1 (TDP1): qHTS in cells in absence of CPT; DT40 Tdp1-/- hTDP1 cells, no CPT, ATP luminescence, 48 h; Potency, µM (highest dose often 46.2 µM), inactives show top-dose activity change, negative = growth inhibition, hits mostly inhibitors; 420,000 tested, 15% active; AID 686978, 2013; further: potency means the concentration at half of the fitted maximal effect; on the % scale 0 is the no-effect control and ±100 the full control effect; nearly all actives have a fitted effect of over 55% in size
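Chicken DT40 Tdp1-/- cells stably complemented with human TDP1 were seeded at 400 cells/well with DMSO in place of 20 nM camptothecin. After compound pinning, cells grew at least 48 hr at 37 °C; viability read by CellTiter-Glo luminescence.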
BCR signal inh: blocks chronic active B-cell receptor signaling. ABC-DLBCL IkBa-CBG/CBR reporter, luminescence ratio, 4 h. Potency, µM (top dose mostly 46.1 µM), for inactives: top-dose activity change, negative = inhibition, hits mostly inhibitors. 340,000 tested, 0.05% active; active means well fitted inhibition curve with a large enough effect in the signal ratio, with a control signal flat, not every such curve was filed as active; inconclusive means small, poorly fitted or top-dose-only effect, or effect the other way, or a change in a side signal; the % refers to the signal ratio;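 further: potency means the concentration at half of the fitted maximal effect; plate controls were basal doxycycline-induced cells for no effect and cells given 10 µM MG132 for full effect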
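Doxycycline induced both beetle luciferases in TMD8 lymphoma cells; IKK-driven degradation limits the IkappaBalpha-fused green signal, while red luminescence normalises for cell number and nonspecific effects. Compounds tested up to 46 uM, 4 hrs.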
MCF10A rerep: inducers of DNA re-replication in MCF 10A breast cells. Potency, µM (series often up to 46.1 µM), inactives show top-dose activity, positive = re-replication, hits mostly activators. 350,000 tested, 2.9% active. MCF 10A DNA re-replication, Hoechst nuclear intensity, 48 h; further: potency means the concentration at half of the fitted maximal effect; % of control where 0% means no effect; nearly all actives have a fitted effect of over 50% in size
SW480 rereplic: induces DNA re-replication in SW480 colon adenocarcinoma cells; Potency, µM (titrated, usually from 46.1 µM), without a hit: at the top dose re-replication activation, hits mostly activators; 340,000 tested, 1.8% active; SW480 DNA re-replication, Hoechst DNA content imaging, 48 h; further: potency means the concentration at half of the fitted maximal effect; % of control where 0% means no effect; nearly all actives have a fitted effect of over 55% in size
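Per well, 250 cells were exposed to pinned compound for 48 hr. Nuclear DNA was visualised with Hoechst (40 min, 37 C) and total object intensity recorded by fluorescence scanning.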
Numbers without * were called inactive; u = inconclusive; x = no result given; [ ] = remark or other dose. Unless noted, the call rests on the fitted dose curve; in most records, active means well fitted curve in the direction sought with a large enough effect; inconclusive means small, poorly fitted or top-dose-only effect, or another doubt; inactive means no such curve, though single readings can be large; an effect the other way counts as inactive or inconclusive.

SMILES	DT40 TDP1 CPT	IL-1B inflam inh	DT40 TDP1 no CPT	BCR signal inh	MCF10A rerep	SW480 rereplic
CCOC(=O)c1c(CC(C)C)csc1NC(=O)COC(=O)c1ccc(O)cc1	23µM*	31	18µM*	4%	16%	2%
COc1cc(S(=O)(=O)Nc2ccc(C)cc2)ccc1N=Cc1c(C)[nH]n(-c2ccccc2)c1=O	9.2µM*	u	u	u	2%	13%
OCCNc1nc(Nc2cccc(O)c2)nc2ccccc12	u	-105*	u	u	-4%	-24%
Cc1ccc(S(=O)(=O)c2cc3c(=O)n4cccc(C)c4nc3n(CC3CCCO3)c2=N)cc1C (stereo not drawn)	5.8µM*	21	6.5µM*	-2%	8%	5%
c1cnc2c(OCc3cn4cccnc4n3)cccc2c1	-3%	-16	29µM*	u	12µM*	-2%
O=C(Cn1nnc(-c2ccccc2)n1)Nc1cccc(S(=O)(=O)N2CCCC2)c1	18µM*	7	21µM*	u	5%	-1%
CCc1nc(N2CCN(C(=O)CCCl)CC2)c2c3c(sc2n1)CCCC3	u	-21	u	x	x	x
Cc1cc(N2CCN(C(=O)c3ccco3)CC2)n2nc(-c3cccc(F)c3)cc2n1	u	-24	u	3%	23µM*	u
CC1Sc2ccc(S(=O)(=O)N3CCC(C(=O)NCCc4ccccc4)CC3)cc2NC1=O (stereo not drawn)	u	19	u	8%	3%	u
CCCCn1c(SCC(N)=O)nc2sc3c(c2c1=O)CCC3	-10%	u	-12%	u	13%	-14%
CCn1c(-c2ccc(C)cc2)nn(CC(=O)NCCc2ccccc2)c1=S	2.9µM*	-12	2.9µM*	3%	u	6%
O=C(Nc1cccc2nsnc12)c1cccnc1Cl	-24%	-12	-26%	-7%	2%	-3%
Cc1ccc(NC(=O)CSc2nc3c(oc4ccccc43)c(=O)n2Cc2ccco2)cc1F	-12%	x	-29%	x	x	x
Cc1ccc(CSCCNS(C)(=O)=O)cc1	-8%	-4	-20%	-8%	3%	-3%
CCOc1cc(CNCCc2ccc(S(N)(=O)=O)cc2)ccc1OCC(=O)NC1CCCCC1	u	-19	23µM*	-15%	15%	-1%
CC(C)c1ccc(NC(=O)CSc2nc3ncccc3[nH]2)cc1	u	16	26µM*	-15%	16%	-1%
CCCNc1nc2c(c(=O)n(C)c(=O)n2C)n1CCCc1ccccc1	13µM*	2	18µM*	0%	10%	-16%
O=C(Nc1ccc2c(c1)OCO2)c1cc(-c2ccncc2)nc2ccccc12	u	6	15µM*	-15%	18µM*	u
Fc1ccc2nc(Nc3nc4cc5c(cc4s3)OCO5)sc2c1	u	9	u	u	u	0%
Nc1ccccc1Nc1cc(-c2ccccc2)nn1-c1ccccc1	23µM*	-9	21µM*	1%	11%	-4%
COc1ccc(-c2onc3ccc(C(=O)/C=C/N(C)C)cc23)cc1	13µM*	-3	21µM*	-2%	18µM*	16µM*
COc1ccc(C(=O)/C=C/Nc2ccc([N+](=O)[O-])cc2C)c(OC)c1	-24%	-3	u	u	-14%	25%
CCOCCCNC(=O)Cn1ncc2c([nH]c3ccccc32)c1=O	-2%	x	-4%	x	x	x
CCn1c(SCC(=O)Nc2ccccc2)nc2ccccc2c1=O	-12%	-12	u	5%	u	5%
COc1ccc(N(C(=O)CCl)C(C(=O)NC2CCCCC2)c2cccnc2)cc1 (stereo not drawn)	3.3µM*	-102*	2.3µM*	u	18µM*	u
SMILES	DT40 TDP1 CPT	IL-1B inflam inh	DT40 TDP1 no CPT	BCR signal inh	MCF10A rerep	SW480 rereplic
COC(=O)c1ccc(COc2ccc(C)cc2[N+](=O)[O-])o1	8%	x	-4%	-3%	1.8µM*	-9%
Cc1ccc(-c2noc(CN(C(=O)C(c3ccccc3)c3ccccc3)C(C)C)n2)cc1	18µM*	u	15µM*	-3%	10%	u
CCn1c2ccccc2c2cc(NC(=O)COC(=O)c3cc(OC)c(OC)cc3OC)ccc21	21µM*	-6	21µM*	u	-2%	-5%
CC(C)c1cc(CNC(=O)CC2C(=O)NCCN2CC2CCCCC2)on1 (stereo not drawn)	3%	-3	5%	-9%	-1%	-5%
CCc1occc(=O)c1Oc1cc(NN2CCCCC2)c([N+](=O)[O-])cc1[N+](=O)[O-]	-10%	16	u	9%	6%	23%
COC(=O)c1ccc(NC(=O)c2c(NCc3ccc(C)o3)sc3c2CCCC3)cc1	15µM*	x	u	u	x	x
CCCCN(C(=O)C1CC(=O)N(CCc2ccc(OC)c(OC)c2)C1)c1c(N)n(CC(C)C)c(=O)[nH]c1=O (stereo not drawn)	-4%	-10	13%	x	-3%	-16%
COc1ccccc1NC(=O)C1=C(C)Nc2nc(SCc3ccccc3)nn2C1c1cccnc1 (stereo not drawn)	21µM*	x	u	x	x	x
CC(O)CN=c1cc(-c2ccccc2)oc2ccc(Cl)cc12 (stereo not drawn)	u	-72*	16µM*	u	u	25%
CC1CC(Nc2ccccc2)c2ccccc2N1C(=O)c1ccccc1F (stereo not drawn)	1.8µM*	44	1µM*	-1%	u	u
CCn1c2ccccc2c2cc(CN3CCN(Cc4cc(OC)ccc4O)CC3)ccc21	26µM*	-84*	u	u	u	u
CNc1ncnc2c1ncn2[C@H]1CN(Cc2ccc3c(c2)OCO3)C[C@@H](CO)O1	12µM*	-8	u	x	x	x
Cn1cc(C=O)c2cc(F)ccc21	-1%	16	0%	0%	4%	-6%
CC(C)CN(CC(C)C)CC(O)COc1ccccc1Br (stereo not drawn)	u	-11	15µM*	4%	u	u
O=C(NCCc1ccc(F)cc1)N[C@@H](Cc1ccccc1)C(=O)O	3%	8	4%	-5%	-6%	-17%
COCCc1nn2c(=O)cc(COC(=O)c3ccc4c(c3)OCO4)nc2s1	-2%	x	-14%	x	x	x
O=C(C1=C(O)C(=O)N(CC2CCCO2)C1c1ccc(Cl)cc1Cl)c1ccco1 (stereo not drawn)	u	1	u	0%	8%	13%
COCC(C)OC(=O)C(C#N)c1nc2ccccc2nc1N1CCN(Cc2ccccc2)CC1 (stereo not drawn)	u	-56*	u	3%	1%	15%
CNc1ccc(C=O)cc1Cl	-1%	x	-3%	x	x	x
O=C(N/N=C/C=C/c1ccccc1)c1cccs1	-14%	0	-1%	u	-3%	0%

Source: PubChem BioAssay (National Center for Advancing Translational Sciences (NCATS))
